Our source for the inhibition and outcome values is PubChem BioAssay AID1794835 (Parasite Biology Lab, Institute for Biomedicine and …, 2023).

The whole screen tested about 2,500 compounds, of which about 45 (2%) were called active. Rule as the data show it: active = inhibition mostly above about 45% (no sharp cut-off); inactive = mostly below about 37%. Many of the other results were omitted from the sample, so actives are more common in it than they were.

One may read the inhibition as how much of the control response was suppressed.

This experiment is described as follows: anti-Giardia activity of synthetic compounds – Compounds Australia Scaffold Library subset, 24/48 h, primary screen (AID 1794835).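 As to inhibition: 0% = parasite counts in DMSO vehicle wells.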 Particulars: Giardia lamblia BRIS/91/HEPU/1279 trophozoite counts, imaging, at 10 µM.
[1] abbreviates: measured here: growth inhibition at 24 h, stronger effect = higher value.

With `Fc1cccc(Nc2c3c(nc4ccccc24)CCC3)c1`, the inhibition runs as follows: (stronger effect = higher value) 55.5% (active); under setting [1], 2.3%.
On to `CCc1cccc(NC(=O)C2CCCN(S(=O)(=O)c3c(C)noc3C)C2)c1` (stereo unspecified), for which the outcome was inactive. This compound registered an inhibition under setting [1] of 13.3%.
Take `O=C1CSCN1CC(=O)N1CCCCC1c1cc2ccccc2[nH]1` (stereo unspecified): the inhibition result is “inactive”.
In the case of `COc1ccc(C2=Nc3ccccc3N(Cc3cccc(F)c3)C(=O)C2)cc1`, the inhibition by setting is: (stronger effect = higher value) 30.2% (inactive); under setting [1], 8.7%.
Turning to `COc1ccc(-n2ccn(CC(=O)Nc3cccc(F)c3)c2=O)cc1`, the inhibition result is “inactive”.
As to `COc1ccc(C2=Nc3ccccc3N(CC(=O)Nc3cccc(F)c3)C(=O)C2)cc1`, the inhibition by setting is: (stronger effect = higher value) 40.3% (active); under setting [1], 12.6%.
As for `CNC(=O)N1C[C@@H](CN(C)C)[C@@H](C2CCN(CCC(C)C)CC2)C1`, the outcome was inactive. In addition, under setting [1], the inhibition turned out to be 13.1%.
For `COc1ccc(CNS(=O)(=O)c2ccc3onc(C(=O)N4CCCCC4)c3c2)cc1OC` the same measures were “inactive” and 3.7%.
With `O=C(NCc1ccccc1)c1cc(-c2ccco2)on1`, the inhibition entry is “inactive”.
As for `O=C(Nc1nc(-c2ccco2)c(-c2ccco2)s1)c1ccccc1`, the inhibition is 71.2% (active) (stronger effect = higher value) and 27.2% under setting [1].
Turning to `Cc1ccc(NC(=O)c2ncoc2-c2ccco2)cc1Cl`, the inhibition result is “inactive”.
Consider `CCN1CCc2nc(NC(=O)c3ccccc3)sc2C1`, for which the inhibition result was “inactive”.
Regarding `CC(=O)c1c(C)[nH]c(C(=O)Nc2nc(-c3ccco3)c(-c3ccco3)s2)c1C`, the inhibition is, setting by setting: (stronger effect = higher value) 52.8% (active); under setting [1], 25%.
Turning to `COCC(=O)N1CCC(Oc2ncccc2C(=O)N(C)C)CC1`, the inhibition (stronger effect = higher value) was 4.8% (inactive).
On to `O=C(c1ccc(F)cc1)N1CCN(c2nc3cc(Br)ccc3n3cccc23)CC1`, for which the inhibition entry is “inactive”.
For the compound `COc1cc(S(=O)(=O)N2CCN=C2Cc2ccccc2)c(OC)cc1Cl`, the inhibition entry was “inactive”.
Regarding `O=C(c1ccc2nc[nH]c2c1)N1CCN(Cc2cccc(Cl)c2)CC1`, the outcome was inactive. The compound also had an inhibition under setting [1] of 6%.
Regarding `CCCC(=O)Nc1nnc(S(=O)(=O)N(C)Cc2ccco2)s1`, the inhibition entry is “inactive”.
Still for that read-out and setting: the value for `Cc1noc2ncc(C(=O)N3CCN(CCO)CC3)cc12` was “inactive”.
With `O=C(NC1CCCCC1)c1nc(Nc2ccccc2)c2ccccc2n1`, the inhibition (stronger effect = higher value) is 73.1% (active) and the inhibition under setting [1] stood at 59.6%.
The like results for `O=C(NC1CCCCC1)c1cc(-c2ccco2)nc2ccccc12` were, in that order, 20.8% (inactive) and 17.2%.
On to `O=C(c1nc(Nc2ccc(F)cc2)c2ccccc2n1)N1CCCCCC1`, for which the inhibition result is “inactive”.
On to `CCC(OC1CCCC1)C(=O)N1CCN(c2nccn2C)CC1` (stereo unspecified), for which the compound was classed as inactive. Also, the inhibition under setting [1] was determined as 9.4%.
For the compound `CC(=O)Nc1cc(C(=O)NCCCN2CCC(C)CC2)ccc1S(=O)(=O)c1ccc(Cl)cc1`, the inhibition (stronger effect = higher value) is 23.9% (inactive) and the inhibition under setting [1] was 5%.
The like results for `CCCNS(=O)(=O)c1cc(-c2nc(-c3cccc(Cl)c3)cs2)n(C)c1C` were, in that order, 32.9% (inactive) and 21.9%.
Take `Cc1csc(-c2cc(S(=O)(=O)N3c4ccccc4CC3C)c(C)n2C)n1` (stereo unspecified): the inhibition is 63.6% (active) (stronger effect = higher value) and 22.6% under setting [1].
`Cc1nn(Cc2csc(-c3ccsc3)n2)c(C)c1S(=O)(=O)N1CCc2ccccc21`: the inhibition is 7.1% (inactive) (stronger effect = higher value) and 12.8% under setting [1].
For the compound `CN(Cc1ccccc1)C(=O)c1cccc2c1CCN2C(=O)Nc1ccccc1`, the compound was called inactive. In addition, the inhibition under setting [1] stood at 2.8%.
As to `CCc1c(C2CCN(C(=O)C3COc4ccccc4O3)CC2)noc1N` (stereo unspecified), the inhibition entry was “inactive”.
With `Cc1ccc(NC(=O)N2CCCC(C)(C(=O)NCc3ccc(F)cc3)C2)cc1` (stereo unspecified), the inhibition result is “inactive”.
Turning to `Cc1ccc(C(=O)Nc2cc(-c3nc(C)cs3)sc2C)cc1`, the inhibition was 56.1% (active) (stronger effect = higher value) and 28% under setting [1].
Regarding `COc1ccc(C(=O)Nc2cc(-c3nc(C)cs3)sc2C)cc1OC`, the inhibition (stronger effect = higher value) is 27.2% (inactive) and the inhibition under setting [1] was 11.4%.
Take `Cc1csc(-c2ccc(CNC(=O)c3cncc(Br)c3)cc2)n1`: the inhibition result is “inactive”.
Still for that read-out and setting: the same measure for `O=C(c1cc(Cl)c[nH]1)N1CCCN(Cc2cscn2)CC1`: “inactive”; for `Cc1noc2nc(-c3ccccc3F)cc(C(=O)N3CCCC3c3nnc4ccccn34)c12` (stereo unspecified): “inactive”.
For `O=C1CCCc2cc(S(=O)(=O)N3CCN(c4ccccc4)CC3)ccc2N1`, the inhibition is 19.1% (inactive) (stronger effect = higher value) and 8.5% under setting [1].
Regarding `CC1(c2ccco2)NC(=O)N(Cc2cn(-c3ccccc3)nc2-c2ccccc2)C1=O` (stereo unspecified), the inhibition result is “inactive”.
On to `COc1ccc(CNC(=O)c2[nH]c3cc(C)sc3c2CN2CCCC2)cc1`, for which the inhibition was 35.5% (inactive) (stronger effect = higher value) and 10.1% under setting [1].
The like results for `Cc1sc2cc(C(=O)NC(C)(C)C)[nH]c2c1CN1CCOCC1` were, in that order, 2.4% (inactive) and 3%.
As for `Cc1cc2[nH]c(C(=O)Nc3ccccc3C)c(CN3CCOCC3)c2s1`, the inhibition is 97.7% (active) (stronger effect = higher value) and 94.7% under setting [1].
`Cc1ccc(S(=O)(=O)N2CCc3nc(N4CCOCC4)[nH]c(=O)c3CC2)cc1C`: the inhibition result was “inactive”.
Still for that read-out and setting: the same measure for `Cc1cc(C)c(S(=O)(=O)N2CCN(C)c3ccccc32)c(C)c1`: “inactive”.
With `CCOC(=O)c1ccc(S(=O)(=O)Nc2cccc(-c3nnc(-c4ccccc4)o3)c2)cc1`, the inhibition (stronger effect = higher value) is 2.3% (inactive).
Take `O=S(=O)(Cc1ccccc1)Nc1cccc(-c2nnc(Cc3ccc4c(c3)OCO4)o2)c1`: the inhibition is 46.9% (active) (stronger effect = higher value) and 17.2% under setting [1].
For the compound `CCc1nnc(-c2nnc(NCc3ccc4c(c3)OCO4)c3ccccc23)o1`, the outcome was inactive. Moreover, the inhibition under setting [1] worked out at 3%.
`c1cnc(N2CCN(c3ncnc4nc[nH]c34)CC2)nc1`: the inhibition (stronger effect = higher value) is 0.6% (inactive).
